This is a sample that favours compounds with a hit; in the whole collection about 22% have one here.
Measles CPE = compounds protecting cells from measles virus cytopathic effect, primary screen, measles RdRp inhibitor project, single point, MLSMR library, absorbance. Measles virus-infected cells, CPE protection. protection (pct of control), % at 4 µM. 140,000 compounds, 1.5% hits; in the data active = protection mostly above about 24%, no sharp cut-off; inactive = mostly below about 26%
CYP2C9 inh = blockers of cytochrome P450 2C9 activity – biochemical, luminescence, ADME assay, primary screen; CYP2C9 Supersomes, luciferin-H conversion; inhibition, % at 5 µM; 96,000 compounds, 20% hits; AID 777, 2007;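 active = blocking of liver enzyme CYP2C9 beyond about 50% at 5 µM, limit read from the data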
CYP2C9 activ = human CYP2C9 activators, primary screen, biochemical, luminescence | Cytochrome P450 2C9 (Homo sapiens), P11712 | 96,000 compounds, 1.4% hits | AID 1024, 2008 | activation factor at 5 µM | recombinant CYP2C9, luciferin-H conversion; stronger effect = higher value; factor 1 = untreated enzyme, 0 = blocked;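 active = activation factor of 2 or more for CYP2C9 at a 5 µM dose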;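 note: 0 = sulfaphenazole-blocked wells and 1 = vehicle-only wells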
CYP2C19 activ = human CYP2C19 activators, primary screen, biochemical, luminescence. activation factor at 5 µM. 96,000 tested, under 10 active. recombinant CYP2C19, luciferin-H EGE luminescence; stronger effect = higher value; 0 = fully inhibited enzyme, 1 = untreated enzyme. Cytochrome P450 2C19 (Homo sapiens), P33261;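 active = activation factor of at least 2 at 5 µM in the primary screen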;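 note: 0 = wells with 2.5 mM tranylcypromine and 1 = vehicle-only wells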
Target sequence (P33261 whole entry, looked up): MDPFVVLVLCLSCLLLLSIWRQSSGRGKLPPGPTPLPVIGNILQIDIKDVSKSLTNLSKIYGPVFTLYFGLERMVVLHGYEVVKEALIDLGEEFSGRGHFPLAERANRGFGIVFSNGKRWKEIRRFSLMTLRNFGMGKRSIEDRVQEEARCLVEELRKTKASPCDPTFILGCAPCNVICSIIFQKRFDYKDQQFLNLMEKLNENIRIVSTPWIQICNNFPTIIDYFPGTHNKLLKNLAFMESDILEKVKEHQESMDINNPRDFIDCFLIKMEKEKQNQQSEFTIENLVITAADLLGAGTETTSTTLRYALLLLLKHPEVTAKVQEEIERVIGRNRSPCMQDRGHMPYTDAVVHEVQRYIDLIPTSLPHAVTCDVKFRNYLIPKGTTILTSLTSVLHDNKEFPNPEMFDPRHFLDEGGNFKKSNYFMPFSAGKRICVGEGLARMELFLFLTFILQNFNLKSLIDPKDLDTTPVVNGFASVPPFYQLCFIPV
CYP2C19 inhib = blockers of cytochrome P450 2C19 activity – biochemical, luminescence, ADME assay, primary screen; inhibition, % at 5 µM; 96,000 compounds, 21% hits; AID 778, 2007; CYP2C19 Supersomes, luciferin-H EGE luminescence, 30 min;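 active = CYP2C19 inhibition above a set limit at 5 µM in the primary screen, cut at about 50% in these data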;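 note: plate controls were negative control wells for no effect and 2.5 mM tranylcypromine positive control for full effect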
* hit, by the source's call; / = no result shown.

SMILES | Measles CPE | CYP2C9 inh | CYP2C9 activ | CYP2C19 activ | CYP2C19 inhib
O=C(CSc1nnc(-c2cccnc2)n1Cc1ccccc1)NCc1ccccc1 | 5 | / | / | / | /
Cn1c(C(=O)OCC(=O)NCc2cccs2)cc2sccc21 | 0 | 66* | 0.3 | 0.5 | 51*
O=S(=O)(c1ccccc1Cl)N1CCCC1c1nc(-c2cccc(Cl)c2)no1 (centres undefined) | 14 | 48 | 0.5 | 0.7 | 26
O=C(CCC(=O)c1cccs1)OCc1nnc(-c2ccccc2)o1 | 3 | 2 | 1 | 0.8 | 17
CCCn1c(N)c(C(c2ccc(C(=O)OC)cc2)N2CCN(c3ccccc3)CC2)c(=O)[nH]c1=O (centres undefined) | 42* | 12 | 0.9 | 1.1 | -11
CC1(C)CC(=O)C2=C(C1)Oc1nc3ccccc3cc1C2C(C#N)C#N (centres undefined) | 11 | 60* | 0.4 | 0.7 | 26
Cc1ccc(S(=O)(=O)N(CC(=O)NCc2ccncc2)C2CCCCC2)cc1 | 10 | 93* | 0.1 | 0 | 99*
Cc1[nH]c2ccc(-c3nnc(SCC(=O)NCc4ccco4)n3Cc3ccccc3)cc2c1C | 8 | 66* | 0.3 | 0.7 | 32
c1ccc(Cn2nnnc2C(c2cccnc2)N2CCN(C3CCCCC3)CC2)cc1 (centres undefined) | 9 | -15 | 1.1 | 1.1 | -12
O=C(CN1CCCCC1)Nc1ccccc1NC(=O)CN1CCCCC1 | 17 | -9 | 1.1 | 1.1 | -8
Cc1ccc(NC(=O)C(OC(=O)c2ccc(C=O)cc2)c2ccccc2)cc1Cl (centres undefined) | 12 | / | / | / | /
COc1ccc2ccc(Oc3ncccn3)cc2c1 | 2 | -2 | 1 | 0.6 | 36
COc1ccc(-c2cn3nc4c(nc3n2)CCCC4)cc1 | 4 | -8 | 1.1 | 0.6 | 42
Cc1ccc(-c2noc(CN(C(=O)Cc3ccccc3)C(C)C)n2)cc1 | 1 | 78* | 0.2 | 0.3 | 74*
O=C(C1CC1)N1CCC(c2nc(-c3ccc(S(=O)(=O)N4CCCC4)cc3)no2)CC1 | 8 | 37 | 0.6 | 0.8 | 20
COc1ccc(C(C[N+](=O)[O-])c2c(-c3ccccc3)cc3ccccn23)cc1OC (centres undefined) | 12 | 30 | 0.7 | 0.8 | 17
Cc1ccc(-n2nc3cc(C)c(N)cc3n2)cc1 | 1 | -4 | 1 | 1.2 | -22
COc1cc(CCC(=O)N2CCN(S(=O)(=O)c3ccc(C)c(C)c3)CC2)cc(OC)c1OC | 16 | 45 | 0.6 | 0.4 | 56*
COc1cc2c3c(c1OC)C1(C=CC(=NNC(N)=O)C=C1)CC3N(C(C)=O)CC2 (centres undefined) | 10 | / | / | / | /
CC(=O)N1CCCc2cc(S(=O)(=O)NC(C(=O)NCc3ccc(C)cc3)C(C)C)ccc21 (centres undefined) | 6 | 8 | 0.9 | 1 | -3
CC(NC(=O)Cc1cccs1)C(c1cccs1)N1CCN(c2ccccc2F)CC1 (centres undefined) | 22 | 54* | 0.5 | 0.6 | 38
Clc1ccc(OCCCNCc2ccccc2)c(Br)c1 | 17 | 2 | 1 | 0.4 | 63*
Cc1cccc(C(=O)O/N=C(\N)Cc2ccc([N+](=O)[O-])cc2)c1 | 6 | 37 | 0.6 | 0.2 | 84*
O=C(COc1cccc2ccccc12)N1CCN(c2ccccn2)CC1 | 2 | -125 | 2.3* | 0 | 95*
Nc1nc(CN2CCc3ccccc3C2)nc(Nc2ccccc2)n1 | 14 | 52* | 0.5 | 0.5 | 47
SMILES | Measles CPE | CYP2C9 inh | CYP2C9 activ | CYP2C19 activ | CYP2C19 inhib
O=C1c2ccccc2C(=O)N1CCSc1n[nH]c(=S)s1 | 4 | 82* | 0.2 | 0.9 | 6
FC(F)(F)c1cc(-c2ccco2)nc(NCc2cccnc2)n1 | 15 | 66* | 0.3 | 0.2 | 85*
CC(=O)c1c(C)oc2ccc(NS(=O)(=O)c3ccc(O)c(C(=O)O)c3)cc12 | 3 | 89* | 0.1 | 0.5 | 52*
CC12CC3CC(C)(C1)CC(C(=O)NC(=S)N1CCOCC1)(C3)C2 | 6 | -4 | 1 | 0.9 | 5
COC(=O)c1cc(OC)nc2c1c(=O)n(C)c(=O)n2C | 12 | / | / | / | /
Cc1ccccc1N(CC(=O)NC1CCCC1)C(=O)c1oc(C(C)(C)C)cc1C | 31 | 4 | 1 | 0.9 | 15
CCc1ccccc1NC(=O)COc1cccc2ccc(C)nc12 | 3 | / | / | / | /
CCN(CC)CCNC(=O)c1cc2c(=O)n(C)c3ccccc3c2n1C | 41* | -1 | 1 | 1.1 | -9
O=C(Cn1cnc2ccccc2c1=O)Nc1ccc2c(c1)OCO2 | 3 | / | / | / | /
C#CCSc1nnc(-c2cc3c(C(F)(F)F)nn(C)c3s2)n1C | 28 | -69 | 1.7 | 1 | -3
O=C(CCC(=O)Nc1ccccc1)NNC(=O)C(c1ccccc1)c1ccccc1 | 18 | / | / | / | /
CCOc1cc(CNc2ccccc2)cc(Br)c1OCc1ccccc1F | 4 | 54* | 0.5 | 0.7 | 30
CCOC(=O)CC(C#N)c1c[nH]c2ccccc12 (centres undefined) | 5 | -51 | 1.5 | 0.3 | 70*
Cc1ccc2cc(COC(=O)c3ccncc3)c(=O)[nH]c2c1 | 5 | 66* | 0.3 | 0.1 | 92*
CCc1nc(SC)[nH]c(=O)c1C | 13 | 16 | 0.8 | 0 | 95*
COc1ccccc1OCc1ccc(C(=O)NCC2CCCO2)o1 (centres undefined) | 8 | 20 | 0.8 | 0.7 | 28
CCOc1ccc(CCNC(=O)C2CC(=O)N(C3CCCC3)C2)cc1OCC (centres undefined) | 4 | 16 | 0.8 | 1 | -4
COc1ccc(C2C(C#N)=C(N)Oc3cc(C)n(Cc4ccncc4)c(=O)c32)cc1 (centres undefined) | 3 | 72* | 0.3 | 0.4 | 62*
C=CCn1c(-c2cccc(Cl)c2)n[nH]c1=S | 6 | 12 | 0.9 | 0.5 | 49
CCOc1cc(CNc2cccc3ccccc23)cc(Br)c1OCC(=O)NC(C)(C)C | 4 | 70* | 0.3 | 0.3 | 65*
C=C(C)CC1(NC(C)c2ccccc2)CCCCC1 (centres undefined) | 7 | / | / | / | /
COc1cccc2c(=O)n(CC(=O)NC3CCCCC3)ccc12 | 4 | -118 | 2.2* | 0.7 | 28
COc1ccc(C(=N/O)/C(=N/O)c2ccc(OC)cc2)cc1 | 1 | 27 | 0.7 | 0.4 | 60*
COc1ccc(S(=O)(=O)N2CCC(C(=O)Nc3cccc(C(C)=O)c3)CC2)cc1 | 5 | / | / | / | /
O=C(CSc1ncn[nH]1)Nc1nc(-c2ccccc2)cs1 | 19 | 32 | 0.7 | 0.4 | 64*
CCOc1ccc(C2N(c3ccc(OC)cc3)C(=O)C3CCCN32)cc1OC (centres undefined) | 26 | 37 | 0.6 | 0.8 | 22
CCCN1Cc2cccc(C(=O)Nc3ccc4c(c3)OCO4)c2C1=O | 19 | 60* | 0.4 | 0.9 | 10
COc1ccc2nc(SCC(=O)Nc3c(C)cccc3C)[nH]c2c1 | 21 | 84* | 0.2 | 0.5 | 52*

Bioassay records (PubChem BioAssay)
